# From PubChem BioAssay
# HIF act: HIF pathway transcriptional activation; activation, % at 7.5 µM (by protocol); actives 0.32% (n = 300,000); U2OS HRE-luciferase reporter, luminescence; normalized: DMSO 0%, desferrioxamine 100%;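 active means mean activation of at least 10% of the iron chelator positive control signal, with at least half of replicates also reaching 10%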
# AI-2 QS mod: Vibrio harveyi AI-2 quorum sensing modulation; Vibrio harveyi JMH597 AI-2 luminescence/OD600 ratio, 9 h; hits give low values; strain lacks LuxN and CqsS sensors; 0 = neutral-control median; activity change, % at 7.5 µM; actives 0.4% (n = 300,000); AID 2094; in the data active means activity change below about -75%, passing the limit was not always enough;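 further: luminescence divided by OD600 gain over 9 h not by final OD600 alone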
# ALR inh: human ALR oxidase inhibition via reduced H2O2; purified ALR, DTT oxidation, H2O2 HRP-luminol luminescence; P55789; inhibition, % (concentration not given with the values); AID 485317; actives 3.8% (n = 290,000);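 active means mean replicate inhibition above about 79%, with every replicate also reaching it, limit read from the data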
# Target sequence (P55789 whole entry, looked up): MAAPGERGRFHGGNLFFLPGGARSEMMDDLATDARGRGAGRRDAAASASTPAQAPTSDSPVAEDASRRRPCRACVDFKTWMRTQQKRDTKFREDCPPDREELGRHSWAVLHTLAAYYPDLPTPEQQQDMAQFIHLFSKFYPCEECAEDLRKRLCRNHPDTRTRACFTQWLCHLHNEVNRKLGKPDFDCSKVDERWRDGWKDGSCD
# Mot1-301 SUMO: SUMOylation pathway inhibition by Mot1-301 growth rescue. growth rescue, % at 18.8 µM. actives 1% (n = 320,000). S. cerevisiae Mot1-301 growth rescue, ATP luminescence, 38.5C; percent above DMSO median, 100 means doubled;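 active means every valid replicate shows activation above 250% relative to neutral control wells; inactive means the rest, any valid replicate at or below 250%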;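 further: OY570 slx delta 5 strain wells were the positive control but not used for scaling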
# * hit, by the source's call; ? = inconclusive; / = no result given. Most compounds without a hit are left out; they make up all but 4.8% or so of the library.
SMILES,HIF act,AI-2 QS mod,ALR inh,Mot1-301 SUMO
O=S1(=O)CCOCCCN1Cc1ccccc1Br,0,3,-9,37
CSc1nsc(SCC(=O)Nc2ccc(F)cc2)n1,2,23,3,16
CC(=O)c1sc(N/N=C\c2c(O)ccc3ccccc23)nc1C,4,-1,-15,11
CCCCNc1ncnc2sc3c(c12)CCN(CCC)C3,0,-9,-16,551
N#C/C(=C\c1ccc(O)cc1)C(=O)N1CCCC1,0,5,81*,-8
CCn1c(N)nc2ccccc21,1,17,20,-8
O=C(NCc1ccco1)c1ccc(Oc2ccccc2)cc1,2,-32,90*,/
COc1ccc2nc(C)cc(SCC(=O)N/N=C/c3ccc(O)c(O)c3)c2c1,1,10,88*,29
CN(c1ccccc1)S(=O)(=O)c1cccc(C(=O)NCCCN2CCCC2=O)c1,0,10,1,175
Cc1nn(C(=O)Cn2ccc([N+](=O)[O-])n2)c(C)c1Cl,0,40,-1,3
CCOc1c(C)cnc2c1c(=O)n(Cc1ccc(Cl)cc1)c(=O)n2C,0,0,-1,3
COc1ccc(Cn2nnc3c(=O)[nH]c(C(=O)NCCc4ccc(F)cc4)nc32)cc1OC,/,25,94*,-6
CC(C)c1nc2cc(C(=O)N(C)Cc3ccc(F)cc3)ccc2o1,1,29,2,31
Cc1nc(N/N=C/c2ccc(O)cc2O)cc(N2CCOCC2)n1,0,1,95*,83
COC(Cc1n[nH]c(=S)n1-c1ccccc1)OC,0,24,93*,/
Cc1ccc(N2C(=O)CS/C2=N\C(=S)Nc2ccccc2)cc1,1,8,90*,4
COc1cc(/C=N/NC(=O)c2nnn(-c3nonc3N)c2C(C)C)ccc1O,0,8,99*,-9
COc1cc(C(=O)NCC(=O)N2CCN(S(=O)(=O)c3ccccc3C(F)(F)F)CC2)cc(OC)c1OC,/,/,/,6
Cc1cc(Nc2nc3ccccc3nc2Cl)n(-c2ccccc2C)n1,1,11,10,-12
COc1ccccc1-n1c(SCC(=O)Nc2ccc(C)cc2)nc(O)cc1=O,-2,33,98*,2
Cc1cc2c(cc1C)NC(c1c(C)n(C)n(-c3ccccc3)c1=O)C1=C(CC(C)(C)CC1=O)N2 (stereo unspecified),0,4,-28,106
COC(=O)NCC(c1ccc2c(c1)OCO2)N1CCN(c2ccc(OC)cc2)CC1 (stereo unspecified),1,43,91*,-2
O=S(=O)(N/N=C\c1cccc(F)c1)c1ccccc1,1,31,8,-11
COc1ccc(C(=O)Nc2ccc(C)cc2C(=O)c2ccccc2)c(OC)c1,0,19,97*,-5
CCOC(=O)c1c(NC(=O)COc2cccc3c2CCN(C)C3=O)sc2c1CCC2,-1,25,87*,-1
SMILES,HIF act,AI-2 QS mod,ALR inh,Mot1-301 SUMO
O=C(O)CSc1nc(-c2ccccc2)c(-c2ccccc2)[nH]1,0,22,/,2
Cc1nc(C(=O)NC2CCCCC2)sc1C1(C)CC(c2cccnc2)=NO1 (stereo unspecified),-1,25,/,-6
Cc1ccc2c(c1)[C@H]1[C@H](CO2)[C@H](c2ccccc2)[C@]2(C)C(=O)Nc3cc(F)ccc3C(=O)N12,/,/,0,251
O=C(NC1=NCCS1)C1CCN(S(=O)(=O)c2ccccc2C(F)(F)F)CC1,/,/,1,-16
Nc1nonc1NC(=O)CSc1nc2ccccc2s1,0,19,98*,14
Cc1cc(OCC(=O)N2CCC(C(N)=O)CC2)c2c(C)cc(=O)oc2c1,0,22,-7,16
CC(=O)N/C(=C\c1ccccc1)C(=O)OC(C)C(=O)NCc1ccccc1 (stereo unspecified),0,28,-10,68
CCN1CCN(C(=O)c2ccc3c(Cl)c4c(nc3c2)CCCC4)CC1,/,-12,98*,10
O=C(CSc1nnc(-c2ccc(F)cc2)c2ccccc12)Nc1ccccc1,1,20,99*,12
O=C(Nc1ccccc1N1CCCC1)c1cc(S(=O)(=O)N2CCOCC2)ccc1Cl,1,22,49,-7
CCC(C)N(C(=O)COC(=O)c1ccc(=O)n(Cc2ccccc2)n1)C1CCS(=O)(=O)C1 (stereo unspecified),-13,-1,2,-14
O=C(N/N=C(\c1ccccc1)c1ccccn1)c1ccccc1Cl,47*,7,7,-7
C(=N\Nc1ccccn1)/c1ccc(N2CCOCC2)cc1,3,8,99*,9
O=C(CCn1c(=O)sc2ccccc21)NC1CCCCC1,1,36,7,2
CCOc1ccc(-c2cc(C(=O)NCC3CCCO3)c3ccccc3n2)cc1 (stereo unspecified),1,-4,-7,352*
Cc1cc2n(n1)C(c1ccccc1Cl)Nc1ccccc1-2 (stereo unspecified),0,13,98*,-3
CCCCC(=O)NC(c1ccc(Cl)cc1)c1ccc2cccnc2c1O (stereo unspecified),86*,-31,-8,-18
CSCCC(N=C1NS(=O)(=O)c2ccccc21)C(=O)NCCc1ccccc1 (stereo unspecified),0,23,-1,9
CC1CCN(Cc2c(C(=O)N/N=C/c3cc(Cl)ccc3O)nnn2-c2nonc2N)CC1,40*,-11,/,-1
O=C(/C=C/c1ccc(O)cc1)c1ccccc1,4,-15,99*,/
O=C(NCc1ccco1)c1cc2c(s1)CSC2,0,30,99*,-6
O=C(CN1C(=O)C2CC=CCC2C1=O)Nc1ccccc1N1CCCC1 (stereo unspecified),-1,10,?,5
Cn1c(NC(=O)CCc2ccccc2)cc(=O)n(C)c1=O,3,10,0,-5
COc1cc(NS(=O)(=O)c2ccc(NC(=O)COc3cccc(C)c3)cc2)nc(OC)n1,1,18,98*,254
O=C(c1cccc(-c2ccccc2)c1)N1CC[C@@H](N2CCC(O)CC2)[C@H](O)C1,0,6,-23,20
SMILES,HIF act,AI-2 QS mod,ALR inh,Mot1-301 SUMO
Cc1cccc(-c2nc(CS(=O)CC(=O)N3CC(C)CC(C)C3)c(C)o2)c1 (stereo unspecified),0,20,96*,5
Cc1cccc(-n2c(O)c(C=Nc3ccccc3O)c3ccccc3c2=O)n1,-1,28,98*,2
O=C(CSc1nnc(SCc2cccc3ccccc23)s1)c1ccc2c(c1)OCO2,0,-1,-16,0
O=C(CSc1nc(=O)n(CCCN2CCOCC2)c2c1CCCC2)Nc1ccc(F)cc1,-1,17,28,-7
O=C(O)c1cc(N/N=C/c2ccc(N3CCOCC3)cc2)ccc1Cl,0,39,97*,/
Cc1cccc(-c2nc(CSCC(=O)NCCCN3CCOCC3)c(C)o2)c1,0,2,99*,-5
COCCCn1c(SCC(=O)N2CCOCC2)nc2cc(Cl)ccc2c1=O,/,/,/,10
O=C(Nc1cccc([N+](=O)[O-])c1)c1[nH]ncc1Cl,4,16,96*,-17
O=C(CN(c1cc(Cl)ccc1Cl)S(=O)(=O)c1ccccc1)N1CCOCC1,0,10,-16,0
COc1ccc(NC(=O)NC(C)(C(F)(F)F)C(F)(F)F)cc1,1,25,/,-21
